Test [1] in a line: Cell Viability - HepG2 (AID 433; calls by dose curve;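 also: potency is read from the fitted curve at half-maximal effect; potency for ATP loss meaning cytotoxicity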). Particulars: qHTS. In outline: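 Cytotoxicity is scored as loss of intracellular ATP in HepG2 cells exposed to compounds for 40 h. Concentration-response curves, normalized to DMSO and 100 uM tamoxifen, give AC50 values.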
For orientation: In qHTS, concentration-response curves come from the screen itself.

Test [2] is described as follows: Cell Viability - MRC5 (AID 434; calls by dose curve;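 also: potency is read from the fitted curve at half-maximal effect; potency reflects cytotoxicity seen as loss of intracellular ATP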). Particulars: MRC5 lung fibroblast viability, qHTS. In outline:
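MRC5 normal human lung fibroblasts, 1500 cells/well, exposed to compound for 40 hr at 37 C. Cellular ATP was read by CellTiter-Glo luminescence; data normalized to DMSO and 100 uM tamoxifen, with AC50 from Hill fits.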

Test [3] addresses Mitogen-activated protein kinase 10 (Mus musculus) (UniProt Q61831). Nature of the test: JNK3 AlphaScreen Assay (AID 530; active = well fitted curve in either direction with a large enough effect, not every such curve was filed as active;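 also: kinase came from lysate of stimulated human HepG2 cells; signal reports phosphorylation of biotinylated GST-cJun 1-79 at Ser73 with 10 µM ATP; % is scaled to controls: 0 for no effect and ±100 for the full control effect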). Particulars: JNK3 lysate, c-Jun phosphorylation; series mostly up to 57.1 µM. In outline:
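qHTS format: compounds tested as titrations against IL-1beta/TNF-alpha-activated HepG2 lysate JNK3 with biotin-GST-cJun substrate and 10 uM ATP at room temperature. Loss of anti-phospho-cJun AlphaScreen signal indicates inhibition.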
In general terms: Bead proximity is the source of the signal in Alpha formats.

Test [4] in a line: Cell Viability - HUV-EC-C (AID 542). Also: % is scaled to controls: 0 for no effect and ±100 for the full control effect; nearly all actives have a fitted effect of over 35% in size. Particulars: HUV-EC-C endothelial cell viability, qHTS; series mostly up to 92.2 µM. In outline: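 HUV-EC-C normal human vascular endothelial cells, 1000 cells/well, pre-incubated 5 hr at 37 °C, then exposed to compounds for 40 hr at 37 °C in complete medium. Viability measured as intracellular ATP by CellTiter-Glo luminescence; AC50 from Hill fits.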

Test [5] can be described thus: Cell Viability - SH-SY5Y (AID 544). Also: nearly all actives have a fitted effect of over 55% in size. Particulars: SH-SY5Y neuroblastoma cell viability; viability change, negative = cytotoxic: at 92.2 µM (top of the series). Summed up:
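Human neuroblastoma SH-SY5Y cells (1500/well) in complete medium were exposed to compounds for 40 hr at 37 °C; intracellular ATP was then quantified by CellTiter-Glo luminescence after 20 min at room temperature. AC50 came from Hill-equation concentration-response fits.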

Test [6] in a line: Cell Viability - Renal Proximal Tubule (AID 545). Also: nearly all actives have a fitted effect of over 40% in size. Particulars: renal proximal tubule cells viability; at 91.7 µM (top of the series), primary cells of rat origin unless noted. In outline:
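Cytotoxicity is scored as a concentration-dependent drop in cellular ATP in primary rat renal proximal tubule cells exposed for 40 hr. AC50 derives from Hill modelling.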

Test [7] in a line: Cell Viability - Mesenchymal (AID 546).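 Also: cells exposed to compound for 40 hours before reading.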 Particulars: mesenchymal cells viability, qHTS; series mostly up to 91.7 µM. In outline:
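Human kidney mesenchymal cells from normal renal glomeruli, 1000 cells/well, rested 5 hr at 37 °C, then treated 40 hr at 37 °C in complete medium. Cellular ATP read by CellTiter-Glo luminescence; AC50 from Hill-equation fits.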

Test [8] can be described thus: Cellular Toxicity (caspase-3) HUV-EC-C (AID 656). Particulars: HUV-EC-C cells, caspase-3 activation (apoptosis), vehicle = 0, 100 µM tamoxifen = 100%; series mostly up to 92.2 µM. Summed up: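 Read-out: luminescence proportional to caspase 3/7 activity, measured 20 min after adding Caspase-Glo 3/7 reagent. Cells (HUV-EC-C) had received compound for 16 hr at 37°C. Increases relative to DMSO and 100 uM tamoxifen gave concentration-response AC50 values.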

Test [9] can be described thus: Cellular Toxicity (caspase-3) SHSY5Y (AID 657). Particulars: SH-SY5Y caspase-3 activation, DMSO zero, 10 µM staurosporine = 100%; series mostly up to 91.7 µM. In outline: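 Cells plated and incubated 5 h at 37 °C, dosed over a concentration range, incubated 16 h, then given Caspase-Glo 3/7 reagent for 1 h at room temperature before luminescence reading. Staurosporine (10 uM) defined full stimulation.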

A short description of test [10]: Cellular Toxicity (caspase-3) MRC-5 (AID 659). Particulars: MRC-5 cells, luminescence, normalized: DMSO 0%, 10 µM staurosporine 100%; series mostly up to 91.7 µM. In outline:
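MRC-5 human normal lung fibroblasts, 1500 cells/well, treated 16 h at 37 °C in complete medium. Caspase 3/7 measured by Caspase-Glo luminescence after 1 h at room temperature. Normalized to DMSO and 10 uM staurosporine; AC50 from Hill fit.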

Test [11] in a line: Cellular Toxicity (caspase-3) Mesangial (AID 660).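 Also: cells exposed to compound for 16 h before the caspase read.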 Particulars: mesangial cells, normalized: DMSO 0%, 100 µM tamoxifen 100%; series mostly up to 91.7 µM. Summed up: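 Human renal glomerular mesangial cells (1000/well) were treated with compounds for 16 h at 37 °C in complete medium, then caspase 3/7 activity was read by Caspase-Glo luminescence. Data were normalized to DMSO and 100 uM tamoxifen; AC50 from Hill fits.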

Test [12] is described as follows: Cell Viability - LYMP1-002 - Assay at 16 hr (AID 948).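 Also: 0% = DMSO alone and full effect = 92 µM tetraoctylammonium bromide.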 Particulars: LYMP1-002 lymphoblastoid cell viability; series mostly up to 92.2 µM. Summed up: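 Acute cytotoxicity is scored as a concentration-dependent fall in intracellular ATP in a human lymphoblastoid line (LYMP1-002) after 16 hr compound exposure at 37 C, measured by luciferase luminescence.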
Test [13] can be described thus: MultiTox-Fluor Cytotoxicity Assay - LYMP1-003 - Dead Cells (AID 961).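 Also: 0% = DMSO and 100% = tetraoctylammonium bromide; nearly all actives have a fitted effect of over 70% in size.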 Particulars: LYMP1-003 lymphoblastoid cells, dead-cell protease fluorescence; series mostly up to 92.2 µM. In outline:
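LYMP1-003 human lymphoblastoid cells (2500/well) exposed to compound 16 h at 37 C in complete medium; dead-cell protease read with bis-AAF-R110 fluorescence (Ex/Em 485/520) after 60 min at room temperature. Normalized to DMSO and 15 uM tetraoctylammonium bromide; AC50 from Hill fit.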

The nature of test [14]: Cell Viability - LYMP1-003 - Assay at 24 hr (AID 963).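 Also: plate controls were DMSO only for no effect and tetraoctylammonium bromide positive control for full effect.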 Particulars: LYMP1-003 lymphoblastoid cell viability; series mostly up to 92.2 µM. In outline:
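Human lymphoblastoid LYMP1-003 cells (2500/well) were rested 5 hr at 37 C, then exposed to compounds in complete medium for 24 hr at 37 C. Cellular ATP was quantified by CellTiter-Glo luminescence, and AC50 values came from Hill fits of concentration-response data.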

The nature of test [15]: Cell Viability - LYMP2-015 (AID 971). Also: nearly all actives have a fitted effect of over 55% in size. Also: potency is read from the fitted curve at half-maximal effect. Particulars: LYMP2-015 lymphoblastoid cell viability; series mostly up to 92.2 µM. In outline: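 Human lymphoblastoid cells (2500/well) in complete medium were preincubated 5 hr at 37 C, then compound-treated 24 hr at 37 C. Intracellular ATP was read by CellTiter-Glo luminescence after 30 min at room temperature; AC50 came from Hill-equation concentration-response fits.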

Test [16] in a line: Cell Viability - LYMP2-025 (AID 976).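 Also: plate controls were DMSO only for no effect and tetraoctylammonium bromide control for full effect.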 Particulars: LYMP2-025 lymphoblastoid cell viability; series mostly up to 92.2 µM. In outline:
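Human lymphoblastoid LYMP2-025 cells (2500/well) were pre-incubated 5 hr at 37 C, then treated with compounds for 24 hr at 37 C in complete medium. Viability was read as intracellular ATP by CellTiter-Glo luminescence; AC50 from Hill fits.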

Test [17] is described as follows: qHTS Assay for Identification of Small Molecule Inducers of Hypoxia Response (AID 2120; active = well fitted curve in the direction sought with a large enough effect in the signal ratio, with a control signal flat, not every such curve was filed as active; the % refers to the signal ratio; also: 0% is about no effect). Particulars: hypoxia response reporter cells, beta-lactamase ratio readout; series mostly up to 104 µM. Summed up:
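HRE-beta-lactamase reporter in CellSensor HRE-bla ME-180 cells, 2500 cells/well in Opti-MEM with 0.5% dialyzed FBS; compounds tested as titration series, 17 h at 37 degrees C. CCF4 substrate 2.5 h at room temperature; AC50 from 460/530 nm ratio.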

Test [18] is described as follows: qHTS assay for small molecule agonists of the antioxidant response element (ARE) signaling pathway measured by Nrf2-dependant transcriptional activity - cell viability counter screen (AID 720653; active = well fitted curve in the direction sought with a large enough effect in the repeat runs; an effect the other way counts as inactive or inconclusive; also: % is scaled to controls: 0 for no effect and ±100 for the full control effect). Particulars: ARE-bla HepG2 viability, CellTiter-Glo ATP luminescence, 16 h; active compounds read low. Summed up:
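ARE-bla HepG2 cells treated with compounds for 16 h at 37C; this counter screen measures viability as intracellular ATP by CellTiter-Glo luminescence after 30 min at room temperature.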

A short description of test [19]: qHTS assay for cell viability of HEK293 cells (AID 743288). Also: % is scaled to controls: 0 for no effect and ±100 for the full control effect; nearly all actives have a fitted effect of over 50% in size. Particulars: ATP luminescence (CellTiter-Glo), 18 h; max response: active compounds read low. In outline:
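The Tox21 protocol used parental HEK293 cells treated for 18 h at 37 C with compounds delivered by pintool; ATP-coupled luminescence after 30 min at room temperature gave viability.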

The nature of test [20]: qHTS assay for cell viability of the p53RE-bla HCT-116 cell line (AID 743292). Also: % is scaled to controls: 0 for no effect and ±100 for the full control effect; nearly all actives have a fitted effect of over 55% in size. Particulars: p53RE-bla HCT-116 viability, ATP luminescence, 16 h; series mostly up to 95 µM. In outline: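 In this qHTS counter-screen, metabolically competent p53RE-bla HCT-116 cells were counted via their ATP content. Compounds were applied for 16 h at 37 C and luciferase-coupled luminescence was measured.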

Several values for one entry are separate records, joined by “and”; a condition that tells them apart may be missing. Identical values can stand only once. A number with no mark means an inactive call. Inconclusive results are not listed. Activity calls are given as the source filed them. Unless noted, calls follow the shape of the dose curve; as a rule, active = well fitted curve in the direction sought with a large enough effect; inconclusive = small, poorly fitted or top-dose-only effect, or another doubt; inactive = no such curve, though single readings can be large; an effect the other way counts as inactive or inconclusive.

As to `O=[N+]([O-])c1cccc2ccccc12`, the Potency in [1] and in test [2] was over 92 µM in each case. The call in test [3], in test [7], in [8], in [9], in test [10] and in [11] was inactive. In addition, in test [17], the result was inactive. Further, the Potency result in [4], in test [5], in test [12], in test [13], in test [14] and in test [15] was “inactive” in each case. Besides, the Potency entry in test [16] and in test [20] was “inactive” throughout. The activity change, negative = cytotoxicity in [6] was -0.153%. The max response was 8.97% and -15.3% in test [18]; -12% and 2.53% in [19].
Consider `ClC(Cl)(Cl)c1ccccc1`, for which the Potency in test [1] and in [2] was over 92 µM each time. Besides, the compound was classed as inactive in test [3], in test [7], in [8], in [9], in test [10] and in [11]. In test [17], the outcome was inactive. Moreover, the Potency entry in [4], in test [5], in test [12], in test [13], in test [14] and in [15] was “inactive” throughout. The Potency entry in [16] and in test [20] was “inactive” in each case. Further, in test [6], the activity change, negative = cytotoxicity is -4.93% and -2.74%. The max response was -1.54% and 10.3% in [18]; -4.96% and -3.96% in test [19].
As for `CC(C)(OO)c1ccccc1`, the Potency in [1] was over 92 µM; in [2] it was over 92 µM; in test [15], 39.8 µM (active). For the same compound, the call in test [3], in [7], in test [8], in test [9], in test [10] and in test [11] was inactive. Further, in test [17], the result was inactive. Also, the Potency result in test [4], in test [12], in test [13], in test [14], in test [16] and in test [20] was “inactive” each time. Further, in [5], the viability change, negative = cytotoxic is -82.7% (active). Moreover, the activity change, negative = cytotoxicity in test [6] is -8.61%. Besides, the max response in [18] was -8.73% and -2.9%; in test [19], -6.54% and -1.29%.
For `ClCBr`, the Potency in [1] and in [2] was over 92 µM throughout. In addition, the compound was called inactive in test [3], in test [7], in test [8], in test [9], in test [10] and in [11]. In [17], the result was inactive. Further, the Potency entry in test [4], in [5], in test [12], in test [13], in test [14] and in [15] was “inactive” in each case. Besides, the Potency result in test [16] and in test [20] was “inactive” throughout. Moreover, the activity change, negative = cytotoxicity in test [6] was -6.27%. Further, the max response in [18] was -6.45%; in [19], 4.95%.
Turning to `BrCCBr`, the Potency in [1] and in test [2] was over 92 µM each time. The result in [3], in [7], in test [8], in [9], in test [10] and in test [11] was inactive. Further, the outcome in test [17] was inactive. The Potency entry in test [4], in test [5], in test [12], in test [13], in test [14] and in test [15] was “inactive” throughout. In addition, the Potency result in [16] and in test [20] was “inactive” each time. Also, the activity change, negative = cytotoxicity in test [6] is -6.16%. Further, the max response in test [18] is 2.36% and -0.33%; in test [19], 2.15% and 1.92%.
Take `CC(Cl)Cl`: the Potency in [1] and in [2] was over 92 µM throughout. Moreover, the call in test [3], in test [7], in [8], in test [9], in test [10] and in [11] was inactive. Moreover, the outcome in [17] was inactive. Moreover, the Potency entry in [4], in test [5], in test [12], in test [13], in [14] and in [15] was “inactive” each time. The Potency result in test [16] and in [20] was “inactive” in each case. Further, the activity change, negative = cytotoxicity in test [6] is -11.4%. In addition, the max response in test [18] is -2.99%; in test [19] it was -4.5%.

(Values after PubChem BioAssay (NCATS).)
